BAZ2B block: blocks human BAZ2B; 360,000 tested, 4.4% active; AlphaScreen BAZ2B-H3K14Ac peptide displacement; Potency, µM (titrated, usually from 114 µM), for the others: at the highest dose activity change, negative = inhibition, most hits filed as inhibitors; note: % is set by controls: 0 for no effect and ±100 for the full control effect; nearly all actives have a fitted effect of over 60% in size
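BAZ2B (50 nM) with biotin-H3(5-23)K14Ac peptide (50 nM) in PBS pH 7.4, 0.01% Tween-20, preformed 30 min, then compound 30 min at room temperature; top concentration 110uM. AlphaScreen streptavidin donor/nickel chelate acceptor beads (10 ug/mL final), 20 min dark, signal read.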
JMJD2A Tudor: blocks the human JMJD2A Tudor domain. 390,000 tested, 4.4% active. AlphaScreen JMJD2A-Tudor / H3K4me3 peptide binding. AID 504339. Potency, µM (titrated, usually from 114 µM), for the others: top-dose activity change, negative = inhibition, hits mostly inhibitors; note: % is set by controls: 0 for no effect and ±100 for the full control effect; nearly all actives have a fitted effect of over 50% in size
HP1b binding inh: HP1-beta chromodomain-methylated histone interaction inhibition | AlphaScreen HP1-beta / biotin-H3K9me3 peptide binding | AID 540317 | P83916 | 390,000 tested, 0.56% active | Potency, µM (titrated, usually from 114 µM), for inactives: at the highest dose activity change, negative = inhibition, hits mostly inhibitors; note: nearly all actives have a fitted effect of over 70% in size
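HP1-beta protein (50 nM final) preincubated 30 min at room temperature with biotinylated H3(1-18)K9me3 peptide (50 nM) in PBS pH 7.4, 0.01% Tween-20, then compound added for 30 min. AlphaScreen streptavidin donor/nickel chelate acceptor beads (10 ug/mL final), 30 min dark, luminescence read.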
L3MBTL1 block: L3MBTL1 (human) inhibition | Q9Y468 | AlphaScreen L3MBTL1–H3K9me1 peptide binding | Potency, µM (top dose mostly 57.1 µM), for inactives: top-dose activity, negative = inhibition, most hits filed as inhibitors | 230,000 tested, 0.66% active | AID 485360; note: % is set by controls: 0 for no effect and ±100 for the full control effect; nearly all actives have a fitted effect of over 60% in size
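AlphaScreen proximity signal between nickel-chelate acceptor and streptavidin donor beads (final 10 ug/mL) reports binding of 50 nM L3MBTL1 to 75 nM biotin-H3 K9me1 peptide; complex incubated with compounds 30 min at room temperature; cefsulodin titration as control.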
G9a inh: G9a (human) methyltransferase inhibition. Q96KQ7. G9a H3K9 monomethylation, AlphaScreen, 2 h. Potency, µM (titrated, usually from 102 µM), without a hit: at the highest dose activity, negative = inhibition, most hits filed as inhibitors. 350,000 tested, 8.8% active; note: % is set by controls: 0 for no effect and ±100 for the full control effect; nearly all actives have a fitted effect of over 75% in size
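Enzyme 20 nM + cpd, 15 min RT; add b-H3K9 pep 500 nM / SAM 20 uM; 2 h RT; anti-H3K9me1 Ab 0.5 ug/mL + SA donor / anti-rabbit acceptor beads 20 ug/mL each, 10 min; AlphaScreen read.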
Sfp inh: Sfp phosphopantetheinyl transferase inhibition; 310,000 tested, 3.5% active; Biochemical Sfp PPTase activity, qHTS; AID 1490; Potency, µM, for the others: largest response in the series, negative = inhibition, actives largely listed as inhibitors;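 note: the enzyme is Sfp with the accession as filed and its product quenches rhodamine fluorescence; 0% = enzyme reaction without inhibitor and -100% = no enzyme wells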
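Buffer: 50 mM Hepes-Na pH 7.6, 10 mM MgCl2, 0.01% Nonidet P-40, 0.01% BSA. Enzyme 15 nM, pre-exposed to compound 15 min; substrates then added and fluorescence change tracked over 30 min.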
Active calls of the source: *; u = inconclusive; x = not tested or not shown; [ ] = remark or other dose. Most compounds without a hit are left out; they make up all but 12% or so of the library. Calls come from the whole dose curve; as a rule, active = well fitted curve in the direction sought with a large enough effect; inconclusive = small, poorly fitted or top-dose-only effect, or another doubt; inactive = no such curve, though single readings can be large; an effect the other way counts as inactive or inconclusive. Potency is the fitted concentration of half-maximal effect.

SMILES	BAZ2B block	JMJD2A Tudor	HP1b binding inh	L3MBTL1 block	G9a inh	Sfp inh
CCOc1cccc(C2C(C(=O)c3ccc(C)o3)=C(O)C(=O)N2c2nccs2)c1 (stereo not drawn)	u	u	20.9%	-12.2%	6.31µM*	56.2µM*
CCN(Cc1ccccc1)C(=O)Cn1c(=O)n(-c2ccc(Cl)cc2)c(=O)c2c(C)c(C)sc21	-13.6%	-15.0%	44.0%	x	4.9%[59 µM]	x
Cc1ccn2c(NC(=O)c3ccco3)c(-c3ccccc3)nc2c1	8.8%	-19.9%	13.2%	0.0%	-16.6%[59 µM]	11.7%
CC(=O)c1ccc(N/N=C2/CCCNC2=O)cc1	-1.5%	-30.3%	35.8%	3.5%	25.3%	16.1%
O=[N+]([O-])c1cc(C(F)(F)F)cc([N+](=O)[O-])c1NCCCNc1ccc([N+](=O)[O-])c2cccnc12	-36.8%	u	-38.3%	-11.4%	3.55µM*	2.3%
COc1ccc(C(=O)c2sc3nc(-c4ccccc4)ccc3c2N)cc1OC	-24.0%	-35.3%	34.5%	10.7%	u	-2.6%
O=C(COC(=O)c1ccc2c(c1)C(=O)N(Cc1ccncc1)C2=O)Nc1ccccc1[N+](=O)[O-]	-38.7%	u	-19.2%	u	-0.6%[59 µM]	-16.6%
Cc1cc(N2CCC(C(=O)Nc3ccc(F)cc3F)CC2)n2nc(C)c(-c3ccc(Cl)cc3)c2n1	-2.1%	-1.3%	41.2%	x	-3.7%[59 µM]	x
CCCOc1ccc(CNC(=O)Cn2cc3c(n2)-c2c(oc(C(=O)N4CCOCC4)c2C)CC3)cc1	u	-11.7%	23.0%	x	u	x
CC(=O)c1ccc(NS(=O)(=O)c2ccc3[nH]c(=O)[nH]c3c2)cc1	-4.1%	-14.0%	14.4%[57 µM]	x	-20.3%[59 µM]	x
CC(C)N(C(=O)Cn1cc(SCC(=O)Nc2ccccc2F)c2ccccc21)C(C)C	-18.1%	11.4%	58.3%	x	4.3%[59 µM]	x
CCc1ccc(-n2nc3cc(C)c(NC(=O)c4ccccc4C)cc3n2)cc1	u	89.1µM*	8.1%	x	7.94µM*	x
C=C1CCC[C@]2(C)C[C@H]3OC(=O)C(CNC(C)CCCC(C)C)[C@H]3CC12 (stereo partly drawn)	-13.7%	-8.7%	-0.4%	x	-4.2%	3.2%
CC(=O)NC1=NN(C(C)=O)C(C)(c2ccccc2)S1 (stereo not drawn)	44.7µM*	-1.7%	8.9%	31.6µM*	u	9.0%
CCCN(CCC)C(=O)Cn1c(=O)n(-c2ccc(CC)cc2)c(=O)c2ccc(C(=O)NCCc3ccccc3)cc21	x	4.3%	26.2%	x	6.4%[59 µM]	x
COc1ccc(/C=C2\SC(=S)N(CC(=O)OCC(=O)Nc3cc(Cl)cc(Cl)c3)C2=O)cc1	-37.6%	u	-4.1%	x	31.6µM*	20µM*
Cc1cccc(NC(=O)CN(C)S(=O)(=O)c2ccc3c(c2)c(=O)n(C)c(=O)n3C)c1C	-3.7%	2.7%	37.3%	x	4.2%[59 µM]	x
Cc1onc(-c2ccccc2)c1C(=O)NC(=S)NNC(=O)c1cc(-c2ccc(F)cc2)n[nH]1	-5.8%	-18.3%	12.3%	x	50.1µM*	20.8%
COc1ccc2nc(N3CCN(C(=O)c4ccco4)CC3)sc2c1	-17.8%	-9.1%	27.6%	x	-29.3%[59 µM]	x
Cc1ccc(-c2nn(-c3ccccc3)cc2C=C2C(=O)CC(C)(C)CC2=O)cc1	u	-32.9%	-5.8%	4.8%	15.2%[0.0925 µM]	25.1µM*
Cn1cc(C=C2C(=O)CC(C)(C)CC2=O)c2ccccc21	u	u	-14.5%	-4.6%	44.7µM*	-15.6%
S=c1[nH]nc(-c2ccc3c(c2)OCO3)n1-c1ccccc1	-2.8%	5.01µM*	-14.2%	11.5%	1.58µM*	-2.6%
O=C(O)c1cccc(S(=O)(=O)NNc2ccccc2C(F)(F)F)c1	50.1µM*	7.94µM*	-15.7%	x	1.41µM*	-28.5%
Cc1cc(C)cc(NC(=O)C2CCN(S(=O)(=O)c3c(C)noc3/C=C/c3ccco3)CC2)c1	x	-22.3%	27.2%	x	1.0%[59 µM]	x
O=C(O)c1cc(NCc2c(F)cccc2Cl)ccc1N1CCOCC1	8.9%	-2.1%	9.1%	-5.9%	12.6µM*	-3.9%
CN(C)CCNc1nc2sc3c(c2c(=O)n1CCc1ccccc1)CCCCC3	44.7µM*	50.1µM*	-24.3%	-28.2%	39.8µM*	-18.0%
COc1ccc(-c2c(C)nn3c(C(F)(F)F)cc(-c4ccc(Br)cc4)nc23)cc1	u	u	-8.7%	x	u	x
COc1cc2[nH]c(=O)n(C3CCCCC3)c(=O)c2cc1OC	6.8%	-21.6%	26.7%	x	26.7%[12.7 µM]	11.8%
C/C(=N/NC(=O)c1ccccn1)c1c[nH]c2ccccc12	50.1µM*	-25.2%	39.0%	-18.0%	u	5.3%
S=C(NCCCN1CCOCC1)N1CCN(c2nc(-c3ccccc3)cs2)CC1	u	u	-13.6%	-22.7%	56.2µM*	44.7µM*
